Results from PubChem BioAssay (NCI).
About 79,000 compounds went through this panel and 15% of them were active in at least one assay; those are over-represented in the sample as a whole. Rule as the data show it: active = growth inhibition above about 70%; inactive = the rest.

Key:
[1] = NCI Yeast Anticancer Drug Screen. Data for the rad50 strain (AID 155);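 also: 0% = growth of vehicle-only cultures of the same strain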; conditions: S. cerevisiae rad50 strain growth inhibition; at 50.0 µM; hits give high values
Summary of the method: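 Vehicle-treated cultures provide the reference for the growth inhibition reported for compound-exposed, repair-deficient yeast.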

[2] = NCI Yeast Anticancer Drug Screen. Data for the mec2-1 strain (AID 157); conditions: S. cerevisiae mec2-1 strain, at 50.0 µM, hits give high values
Summary of the method: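 Test agents were screened against the mec2-1 yeast strain, with defined DNA repair or cell cycle alteration. Growth was scored as inhibition against vehicle-only controls.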

[3] = NCI Yeast Anticancer Drug Screen. Data for the sgs1 mgt1 strain (AID 161);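 also: 0% = growth of cultures given vehicle only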; conditions: S. cerevisiae sgs1 mgt1 strain, at 50.0 µM, hits give high values
Summary of the method: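 Read-out: growth inhibition vs vehicle controls. Cells: mutant yeast strain deficient in DNA damage repair.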

[4] = NCI Yeast Anticancer Drug Screen. Data for the cln2 rad14 strain (AID 165);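 also: 0% = growth equal to vehicle treated cultures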; conditions: S. cerevisiae cln2 rad14 strain, at 50.0 µM, hits give high values
Summary of the method: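 Growth of compound-exposed yeast (cln2 rad14 genotype) measured and expressed as inhibition relative to vehicle.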

[5] = NCI Yeast Anticancer Drug Screen. Data for the bub3 strain (AID 167); conditions: S. cerevisiae bub3 mutant strain, at 50.0 µM, hits give high values
Summary of the method: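 Mutant yeast screening strain plus compound; vehicle-treated cultures serve as the 0% inhibition reference.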

[6] = NCI Yeast Anticancer Drug Screen. Data for the mlh1 rad18 strain (AID 175); conditions: S. cerevisiae mlh1 rad18 strain growth inhibition; at 50.0 µM; hits give high values
Summary of the method: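 In this whole-cell yeast screen, a strain with altered DNA damage repair is challenged with compound, and its growth is measured against matched vehicle-treated controls.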

Measured: growth inhibition

O=C1C(N=Nc2ccc(S(=O)(=O)Nc3ccccn3)cc2)C(=O)N(c2ccccc2)C(=S)N1c1ccccc1
inactive: [1] 8.8% | [2] 6.1% | [3] 8.25% | [4] 18.3% | [5] -1.25% | [6] 23.6%

COC(=O)C(CC1=C(O)Nc2ccccc2N1)/C(=N/NC(N)=O)C(=O)Nc1ccccc1C (configuration not stated)
inactive: [1] 11.4% | [2] 9% | [3] 13.6% | [4] -17.6% | [5] -5.5% | [6] -46.4%

Cc1cn2cc(-c3cccs3)nc2s1
inactive: [1] 15.2% | [2] -1% | [3] 19.4% | [4] 18.6% | [5] -7.8% | [6] 15.1%

CCCCN(CCCC)CC(O)c1cc(-c2ccccc2)nc2c(O)cccc12 (configuration not stated)
inactive: [1] -28.6% | [2] 22.4% | [3] -18.2% | [4] -14.4% | [5] 3.6% | [6] -12.2%

CCCCOC(=O)C1CCCC1=O (configuration not stated)
inactive: [1] -14.6% | [2] -31.9% | [3] -2.15% | [4] 1.45% | [5] -43.1% | [6] 9.05%

O=C1CC[C@@H](NC(=O)Cc2ccccc2)C(=O)N1
inactive: [1] -6.65% | [2] -19.3% | [3] -12.8% | [4] -6.75% | [5] 2.25% | [6] -9.1%

CC1=NNC(=O)C2CCC(=O)N12 (configuration not stated)
inactive: [1] 14.8% | [2] 1% | [3] 7.15% | [4] 11.1% | [5] 12.1% | [6] 22.8%

Cc1cc2c(-c3ccc(Cl)cc3)oc(-c3ccc(Cl)cc3)c2cc1C
inactive: [1] -7.35% | [2] 15.8% | [3] -6.35% | [4] 2.85% | [5] -15.4% | [6] -9.5%

O=C(O)C1CCC2SC(F)(F)C(F)(F)C2C1 (configuration not stated)
inactive: [1] -4.05% | [2] 12.2% | [3] 2.65% | [4] 12.5% | [5] 8.55% | [6] 11.6%

Cc1cc(N(CCC#N)CCC#N)ccc1N=Nc1cccc(C(=O)O)c1
inactive: [1] -40.4% | [2] -33.8% | [3] -10% | [4] -16.4% | [5] -33.8% | [6] -27.1%

CC1=Nc2ccccc2N2C1=CC1=C(C(=O)c3cc4ccccc4cc3C1=O)C2C (configuration not stated)
inactive: [1] 16.4% | [2] 6.65% | [3] 5.75% | [4] 24.2% | [5] -5.2% | [6] 24.4%

CCO/C(C)=N/n1c(C)nc2[nH]ncc2c1=O
inactive: [1] 1.55% | [2] -10.8% | [3] 5.55% | [4] -6.45% | [5] 11.7% | [6] 17.9%

CS(=O)(=O)CCCCCCCCCCC(=O)O
inactive: [1] -5.4% | [2] 13.6% | [3] 3.4% | [4] 3.95% | [5] 10.4% | [6] 15.4%

Cc1cc(C)c(C)c(Br)c1
inactive: [1] 5% | [2] 4.6% | [3] -0.55% | [4] -33.1% | [5] 2.4% | [6] 4.9%

OCC1CCCCCCCCCC1
inactive: [1] 36.3% | [2] -10.7% | [3] 29.8% | [4] 25.1% | [5] 20.1% | [6] 44.5%

CC(=O)OCC1OC(n2c(S)c(C#N)c(-c3ccccc3)c(C#N)c2=O)C(OC(C)=O)C(OC(C)=O)C1OC(C)=O (configuration not stated)
inactive: [1] 22.1% | [2] 8.45% | [3] -17.3% | [4] -7.4% | [5] -21.2% | [6] -37.1%

CCCCc1ccc(Nc2nc(SC)c3[nH]cnc3n2)cc1
inactive: [1] 0.85% | [2] -17.6% | [3] 28.9% | [4] 16.1% | [5] 29.7% | [6] -37.7%

CC/C(Cl)=N\OC(=O)Nc1ccc(F)cc1F
inactive: [1] 2.2% | [2] -12.1% | [3] -4.05% | [4] 7.05% | [5] -6.45% | [6] -26.4%

Cc1cnn(-c2ccccc2)[n+]1[O-]
inactive: [1] 0.65% | [2] 11.5% | [3] 9.5% | [4] -28.8% | [5] 9.6% | [6] 6.4%

CCC(c1ccco1)C(C#N)C(=O)OC(C)(C)C (configuration not stated)
inactive: [1] -11.8% | [2] -21.9% | [3] -1.05% | [4] -5.8% | [5] -16.3% | [6] -27.7%

O=C(c1ccc2ccccc2c1)C(Cl)C(Cl)c1ccccc1 (configuration not stated)
inactive: [1] -13.2% | [2] 10.8% | [3] -1.55% | [4] -15.8% | [5] 53.1% | [6] -6.15%

CCOC(=O)NC(Nc1ccc(F)cc1F)(C(F)(F)F)C(F)(F)F
inactive: [1] 12.8% | [2] -23.4% | [3] -15.7% | [4] 10.2% | [5] -14.8% | [6] 1.4%

COc1ccc(NC(=O)Nc2ccc(-c3ccc(NC(=O)Nc4ccc(OC)cc4)c(C)c3)cc2C)cc1
inactive: [1] -30.1% | [2] -41.4% | [3] -8.5% | [4] -3.25% | [5] -24.1% | [6] -23.6%

O=C(CCC(=O)NO)NO
inactive: [1] 1.4% | [2] -12.6% | [3] 4.75% | [4] -17.7% | [5] -20.9% | [6] -15.9%

COc1cc(O)c(C(C)=O)c(O)c1O
inactive: [1] -20.4% | [2] -12.8% | [3] -3.1% | [4] -36.7% | [5] 4.8% | [6] 6.45%

CCOC1(OCC)CS(=O)(=O)C1c1ccccc1 (configuration not stated)
inactive: [1] -1.2% | [2] -10.2% | [3] 1.95% | [4] -26.2% | [5] 12.6% | [6] -18.6%

C=C(C)C(=O)OCCN(CC)CC
inactive: [1] 33.9% | [2] -4.15% | [3] 17.7% | [4] 23.6% | [5] 11.4% | [6] 23.5%

O=C(Nc1cccc2c1[nH]c1c(-c3ccccc3)nccc12)c1ccccc1[N+](=O)[O-]
inactive: [1] 58.1% | [2] 45.1% | [3] 49.2% | [4] 23.2% | [5] 42.6% | [6] 51.5%

O=C(C(=O)c1cccs1)c1cccs1
inactive: [1] 3.1% | [2] 9.05% | [3] 34.4% | [4] 6.15% | [5] -17.5% | [6] 22.5%

O=S(=O)(O)SCCCNCCCCCCCCNCCCSS(=O)(=O)O
inactive: [1] -18.6% | [2] -8.85% | [3] -1.6% | [4] -13.3% | [5] 8.45% | [6] 3.45%

Clc1cccc(-c2sc(-c3ccsc3)cc2Cc2ccsc2)c1
inactive: [1] -21.2% | [2] -20.1% | [3] -22.1% | [4] -28.6% | [5] -24.1% | [6] 2.1%

O=C(Oc1ccc([N+](=O)[O-])cc1)C1CCCN1C(=O)OCc1ccccc1 (configuration not stated)
inactive: [1] -6.55% | [2] -13.7% | [3] 7.55% | [4] 8.5% | [5] 7.2% | [6] 0.15%

CCC(=O)OCC(C)COC(=O)CC
inactive: [1] 9.55% | [2] 11.8% | [3] 4.1% | [4] 1.05% | [5] -8.4% | [6] -5.25%

CNC(=O)c1cc(OC)ccc1O
inactive: [1] -25.9% | [2] -9.7% | [3] -4.3% | [4] -32.3% | [5] -3.6% | [6] 12.4%

NNc1ccc(S(=O)(=O)C(F)F)cc1
inactive: [1] 29.9% | [2] -29.2% | [3] 20.6% | [4] 41% | [5] 41.2% | [6] 13.1%

O=[N+]([O-])c1ccc2c(c1)Sc1ccccc1N2CCCCCl
inactive: [1] -24% | [2] -15.8% | [3] -49.2% | [4] -7.25% | [5] -1.8% | [6] -23.2%

COC(=O)C1=C(C)N(NC(=O)c2ccccc2)C2(O)CCCC(=O)C12C (configuration not stated)
inactive: [1] 20.2% | [2] 2.2% | [3] 17.8% | [4] -29.6% | [5] -6.05% | [6] 23.9%

N#CC1(NC2CCCCC2)CCN(Cc2ccccc2)CC1
inactive: [1] -5.5% | [2] -11.9% | [3] -6.1% | [4] 4.1% | [5] -7.5% | [6] -1.75%

CN(C)Cc1ccc(O)c(CN(C)C)n1
inactive: [1] -21.1% | [2] -19.1% | [3] -14.8% | [4] -3.65% | [5] -49.8% | [6] -19.2%

CCCCCCCSSCCCCCCC
inactive: [1] -9.85% | [2] -26.1% | [3] -3.55% | [4] 11.9% | [5] -16% | [6] -0.4%

CS(=O)(=O)OC[C@@H]1C2CCC(C2)[C@@H]1COS(C)(=O)=O
inactive: [1] -8.45% | [2] -12.8% | [3] 1.5% | [4] -52.8% | [5] -3.5% | [6] -14.2%

CCCCOC(=O)c1ccc(O)cc1.[Zn+2]
inactive: [1] -31.1% | [2] -11.6% | [3] -16.6% | [4] -41.9% | [5] -22.4% | [6] -35.4%
